Measurements: the supplement of paper PMC6607015
Structures can show the parent of a compound that is named as a salt.

Test system: HeLa MZ
Experiment: filipin (cholesterol) integrated intensity within LBPA endosomes, Z-score; higher = more cholesterol in LBPA endosomes
Details: compound concentration in added solution (µM; 5 µl added to 20 µl cells): 10; 18 h
Method in brief: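 In duplicate 384-well imaging plates, 3,500 HeLa MZ or A431 cells in 20 µl per well were seeded onto 5 µl of 10 µM compound solution. The cells were incubated for 18 h, fixed in 4% PFA and stained with 6C4 anti-LBPA antibody, filipin, propidium iodide and CellTracker green before four 20× images were acquired per well. Values are AcuityXpress-normalised Z-scores of per-cell integrated LBPA or filipin intensity, obtained by MetaXpress segmentation over the whole cell or in LBPA endosomes.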

Row | Compound | filipin (z-score)
1 | CN1CCN(CC(=O)N2c3ccccc3C(=O)Nc3cccnc32)CC1 [Pirenzepine dihydrochloride] | -0.529
2 | O=C(O)/C=C/c1ccc(Cn2ccnc2)cc1 [Ozagrel hydrochloride] | -0.0855
3 | CC(=O)[C@H]1CC[C@H]2[C@@H]3C=CC4=CC(=O)CC[C@@]4(C)[C@@H]3CC[C@]12C [Dydrogesterone] | -0.0901
4 | COc1ccc2cc([C@H](C)C(=O)O)ccc2c1 [Naproxen] | -0.644
5 | CC(=O)[C@H]1CC[C@H]2[C@@H]3C[C@H](C)C4=CC(=O)CC[C@]4(C)[C@H]3[C@@H](O)C[C@]12C [Medrysone] | 0.0722
6 | CCCCc1oc2ccccc2c1C(=O)c1cc(I)c(OCCN(CC)CC)c(I)c1 [Amiodarone hydrochloride] | 1.95
7 | CN(C)CCC(c1ccc(Br)cc1)c1ccccn1 (stereo not drawn) [Brompheniramine maleate] | 0.233
8 | CCN(CC)C(C)CN1c2ccccc2Sc2ccccc21 (stereo not drawn) [Ethopropazine hydrochloride] | 1.8
9 | O=C(O)c1cc(/N=N/c2ccc(S(=O)(=O)Nc3ccccn3)cc2)ccc1O [Sulfasalazine] | -0.277
10 | CCCc1ncc(C[n+]2ccccc2C)c(N)n1 [Amprolium hydrochloride] | -0.419
11 | Cc1ncc([N+](=O)[O-])n1CC(C)O (stereo not drawn) [Secnidazole] | -0.579
12 | OC(CCN1CCCCC1)(c1ccccc1)C1CC2C=CC1C2 (stereo not drawn) [Biperiden hydrochloride] | 0.363
13 | NC12CC3CC(CC(C3)C1)C2 [Adamantamine fumarate] | -0.616
